Laboratory results reported in PubChem BioAssay AID720706 (Broad Institute, 2013).
Where “and” joins values, the source holds several entries; their conditions need not be identical. Identical values can stand only once. Hit rate of the full screen: of about 350,000 compounds, about 5,500 (1.6%) were called active. The sample holds actives, similar compounds and a random draw of the others, so the mix is not that of the screen.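 How the source made its calls: active means significant combined selectivity score with lowered wild-type GFP, culture density cut under 30%, mutant RFP and density less affected; inactive means any of these conditions unmet.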 More than one record can exist for a structure, and the calls need not agree.

test: GFP drop in mixed WT/humanized-ribosome E. coli culture – GFP/RFP fluorescence, OD600, single point, bacterial rRNA inhibitor project, primary screen (AID 720706); conditions: E. coli WT GFP vs humanized-ribosome RFP mutants, 24 h; GFP signal change (wild-type ribosome): stronger effect = lower value, DMSO median 0, no signal -100; OD600 change: measured here: OD600 growth, DMSO median 0, no signal -100; RFP signal change: measured here: RFP humanized mutant strains, DMSO median 0, no signal -100, concentration not given here

Row | SMILES | GFP signal change (wild-type ribosome) | OD600 change | RFP signal change
1 | Cc1cccc(NC(=O)CCn2c(=O)oc3ccccc32)c1 | 3.5% (inactive) | 2.74% | -1.45%
2 | COc1ccccc1-c1n[nH]nc1C1=CC(=O)CC(C)(C)C1 | -4.29% (inactive) | -12.1% | -0.515%
3 | COc1ccc(NS(=O)(=O)c2ccc(N3CCN(CCO)CC3)c([N+](=O)[O-])c2)cc1 | -3.32% (inactive) | 8.86% | 0.35%
4 | CN1CCN(C(=O)C[C@H]2CC[C@@H]3[C@H](COC[C@@H](O)CN3CC3CCCC3)O2)CC1 | -1.31% (inactive) | 7.95% | -2.61%
5 | Cc1[nH]c2ccccc2c1/C=C(/C#N)C(=O)NC(C)C | -4.98% (inactive) | 5.32% | -3.18%
6 | O=S(=O)(NC1CC2CCC1C2)c1ccc(Cl)cc1 (stereo not given) | 3.91% (inactive) | -2.44% | -1.19%
7 | Cc1noc(C)c1S(=O)(=O)Nc1ccc2c(c1)C(=O)N([C@@H](C)CO)C[C@@H](C)[C@@H](CN(C)C)O2 | 5.72% (inactive) | -2.97% | -0.906%
8 | Cc1cc(C(=O)O)ccc1[N+](=O)[O-] | -5.96% (inactive) | -5.09% | -0.268%
9 | CC(C)(C)[S@@](=O)N1Cc2cc(C(=O)O)nc(-c3cccc(-c4cccc(F)c4)c3)c2[C@H]1CCO | 4.83% (inactive) | 5.04% | 0.24%
10 | O=[N+]([O-])c1ccc(N2CCN(c3ccc(O)cc3)CC2)c(Cl)c1 | -7.92% (inactive) | 0.78% | 1.58%
11 | CCCSC1=C(C#N)C(c2ccccc2C)C(C(=O)OC)C(=O)N1 (stereo not given) | -10.9% (inactive) | -3.33% | -1.26%
12 | C[C@@H]1CN([C@@H](C)CO)C(=O)CCCn2nncc2CO[C@H]1CN(C)Cc1ccc(C(F)(F)F)cc1 | -3.59% (inactive) and 7.37% (inactive) | -1.83% and 9.18% | 2.44% and -0.538%
13 | CNC(=O)C(NC(=O)c1ccccc1)=C(C)C | 10.9% (inactive) | 9.13% | -0.414%
14 | CC1(C(=O)Nc2ccc3c(c2)OCCO3)CSCC(=O)N1CCOc1ccccc1 (stereo not given) | -19.5% (active) | -13.7% | 6.62%
15 | CO[C@@H]1CN(C)C(=O)c2cc(NC(=O)C3CCCCC3)ccc2OC[C@@H](C)N(C(=O)Nc2ccc(C(F)(F)F)cc2)C[C@H]1C | -0.109% (inactive) and 1.77% (inactive) | 2.19% and -2.79% | 2.17% and 2.36%
16 | O=C(C[C@@H]1CC[C@@H](NC(=O)C2CCOCC2)[C@H](CO)O1)NCC1CC1 | 0.615% (inactive) | 0.519% | -2.58%
17 | Cc1ccc(NS(=O)(=O)c2ccc(-c3coc(C)n3)cc2)c(C)c1 | -8.02% (inactive) | 1.15% | 7.38%
18 | C[C@@H]1CN([C@@H](C)CO)C(=O)c2cc(NS(=O)(=O)c3ccccc3)ccc2O[C@@H]1CN(C)Cc1ccc(C(=O)Nc2ccccc2N)cc1 | -20.2% (active) | -5.29% | 5.46%
19 | C[C@@H]1CN([C@H](C)CO)C(=O)c2cccc(NS(=O)(=O)c3ccc(F)cc3)c2O[C@@H]1CN(C)S(=O)(=O)c1ccc(Cl)cc1 | -1.76% (inactive) | -16.2% | -1.81%
20 | COc1ccc(S(=O)(=O)N(C)C[C@@H]2Oc3ccc(NC(=O)CCC(F)(F)F)cc3C(=O)N([C@@H](C)CO)C[C@@H]2C)cc1 | 2.48% (inactive) | 3.34% | -0.798%
21 | CN(C)CCOc1ccc(Cl)cc1C(C)(C)C | -1.5% (inactive) | 4.96% | 1.97%
22 | C/C=C/c1ccc2c(c1)O[C@H](CN(C)C(=O)Cc1ccncc1)[C@@H](C)CN([C@@H](C)CO)S2(=O)=O | -0.815% (inactive) | -5.29% | 0.444%
23 | CN1C(=O)c2cc(NC(=O)c3ccccc3)ccc2OC[C@@H]2O[C@@H](CC(=O)NC3CCCC3)CC[C@H]21 | 0.592% (inactive) | 4.01% | 0.386%
24 | CCC(=O)N[C@H]1CC[C@@H](CC(=O)NCC2CC2)O[C@@H]1CO | 3.28% (inactive) | 7.08% | 3.11%
25 | CCN(CC)C(=O)Oc1ccc(Br)cc1C(=O)Nc1ccc(F)c(Cl)c1 | -28% (active) | -13.7% | -1.17%
26 | CC[C@H]1OC(=O)[C@H](C)[C@@H](O[C@H]2C[C@@](C)(OC)[C@@H](O)[C@H](C)O2)[C@H](C)[C@@H](O[C@@H]2O[C@H](C)C[C@H](N(C)C)[C@H]2O)[C@](C)(O)C[C@@H](C)[C@@H]2N[C@@H](COCCOC)O[C@H]([C@H]2C)[C@]1(C)O | -22.6% (active) | -9.78% | 5.64%
27 | C[C@@H]1CN([C@@H](C)CO)C(=O)CCCn2nncc2CO[C@H]1CN(C)C(=O)Nc1ccc(C(F)(F)F)cc1 | -16.6% (active) and -54% (inactive) | -10.2% and -56.3% | 5.18% and -10.9%
28 | CCOc1ccccc1CNS(=O)(=O)c1cc(-c2cc(C)no2)ccc1C | -6.17% (inactive) | -29.1% | -15.4%
29 | C[C@@H]1CN([C@H](C)CO)C(=O)Cc2cc(N(C)C)ccc2O[C@H]1CN(C)C(=O)NC1CCCCC1 | -0.659% (inactive) | 5.18% | -1.29%
30 | COc1cccc(C(NC(C)=O)c2nc(-c3ccccc3OC)cs2)c1 (stereo not given) | -17.2% (active) | -5.72% | 3.69%
